TSHR antagonist – blocks TSH signaling through the human TSH receptor. P16473. TSHR-expressing cells, TSH-stimulated cAMP HTRF, 2 h; active compounds read low. activity change, negative = inhibition, % at 11.5 µM. 330,000 compounds, 0.2% hits;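 active means activity change below a set negative limit, meaning inhibition stronger than a set level, cut at about -70% in these data; inconclusive means activity change between two set negative limits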; further: on the % scale 0 is the no-effect control and ±100 the full control effect
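Freshly harvested TSHR cells receive pin-tooled compound, then EC80 TSH at 4nM final. After 2 hours at 37 deg C, antibody in lysis buffer and cAMP-d2 are added; 30 minutes at ambient temperature precede the HTRF read.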
B2AR arrestin – recruits beta-arrestin to the human beta2-adrenergic receptor. beta-arrestin recruitment to beta2AR, cell-based reporter. 330,000 compounds, 0.02% hits. P07550. Potency, µM (top dose mostly 46.1 µM), inactives show top-dose activation, hits mostly activators; active means well fitted activation curve with a large enough effect; inconclusive means small, poorly fitted or top-dose-only effect;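 further: potency means the concentration at half of the fitted maximal effect; 0% = DMSO controls and full agonism = EC100 isoproterenol or metaproterenol; nearly all actives have a fitted effect of over 65% in size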
D3 ag – activates the human D3 dopamine receptor; max activation, %; D3R DiscoveRx beta-arrestin cells, luminescence, 90 min; 410,000 compounds, 0.58% hits; in the data active means max activation above about 30%; further: 0% is about no effect
Target sequence (P35462 whole entry, looked up): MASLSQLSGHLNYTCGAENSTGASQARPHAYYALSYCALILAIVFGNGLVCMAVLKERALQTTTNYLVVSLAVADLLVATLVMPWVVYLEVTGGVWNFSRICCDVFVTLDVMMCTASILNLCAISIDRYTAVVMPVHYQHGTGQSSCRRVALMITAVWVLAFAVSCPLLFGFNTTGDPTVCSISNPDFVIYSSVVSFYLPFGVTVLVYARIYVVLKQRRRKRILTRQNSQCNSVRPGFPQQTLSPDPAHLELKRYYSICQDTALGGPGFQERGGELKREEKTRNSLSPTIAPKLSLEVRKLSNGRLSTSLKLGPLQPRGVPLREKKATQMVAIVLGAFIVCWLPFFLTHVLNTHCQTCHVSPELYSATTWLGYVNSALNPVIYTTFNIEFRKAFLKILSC
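Agonist mode: compounds and dopamine controls were applied to plated cells for 90 min at 37 degrees C after an overnight attachment at 1500 cells/well. Luminescent read-out followed 30 - 60 minutes at room temperature with DiscoveRx detection reagent.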
DRD3 antagonist – blocks the human D3 dopamine receptor | P35462 | D3R cells, DiscoveRx beta-arrestin luminescence, antagonist mode; active compounds read low | max response, negative = inhibition, % | 360,000 compounds, 2.5% hits; in the data active means max response below about -50%; inconclusive means no clear call, values can overlap the other calls; further: on the % scale 0 is the no-effect control and ±100 the full control effect
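Cells plated overnight at 1500 cells/well, then exposed to library compounds with dopamine controls for 90 minutes at 37 degrees C. DiscoveRx reagent added for 30–60 minutes at room temperature; luminescence read, quantitative HTS format.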
Starred values were filed as active, the others as inactive; u = inconclusive; x = not tested or not shown. Hits are enriched below; roughly 2.9% of the tested compounds scored in any of these assays.

SMILES	TSHR antagonist	B2AR arrestin	D3 ag	DRD3 antagonist
COc1cc(NS(=O)(=O)c2cccc3nsnc23)cc(OC)c1	-5	0%	3	-64*
O=C(/C=C/c1cccc([N+](=O)[O-])c1)n1cnc2ccccc21	5	0%	-11	-104*
COc1ccc(C(=O)/C(Br)=C\C(=O)O)cc1	x	x	18	x
O=C(NCc1ccccc1)C(=O)NCC(c1ccc2c(c1)OCO2)N1CCOCC1 (centres undefined)	x	x	-19	x
C=CCN1CCc2c(cc(O)c(O)c2Cl)C(c2ccccc2)C1 (centres undefined)	-7	3%	97*	0
Cn1c(=O)c2c(nc(CN3CCc4ccccc4C3)n2Cc2cccc(Cl)c2)n(C)c1=O	-6	1%	-4	-1
COc1ccc(C(=O)Nc2ccc3c(c2)nc(CCNC(C)=O)n3C)cc1	-2	1%	11	7
Cc1ccc2nc(SCC(=O)Nc3ccc(C(N)=O)cc3)[nH]c2c1	31	0%	-7	-21
CN1CCN(c2nc(-c3ccccn3)nc3ccccc23)CC1	48	0%	4	-51*
CCOC(=O)c1c(C)oc2nc(C)nc(N3CCN(c4cccc(C)c4C)CC3)c12	x	x	4	x
CCCCn1nnnc1C(c1ccccc1)N1CCCN(Cc2ccc(F)cc2)CC1 (centres undefined)	x	x	-13	-69*
COc1cc(/C=C/c2ccc3cccc(O)c3n2)cc(Br)c1OC	2	0%	-18	-55*
CCN(CC)c1ccc(/C=N/n2c(-c3ccccc3Br)n[nH]c2=S)cc1	-2	-1%	-34	-71*
Cc1ccc(S(=O)(=O)N2CCN(CC(=O)N/N=C\c3ccc(Cl)c([N+](=O)[O-])c3)CC2)cc1	5	0%	2	-20
O=C(O)CCCN1C(=O)C2C3CCC(C3)C2C1=O (centres undefined)	x	x	3	-73*
CC(Sc1cn(CCNC(=O)c2ccccc2F)c2ccccc12)c1ccccc1 (centres undefined)	x	x	7	x
O=C(NCC(=O)N1CCN(c2cccc(Cl)c2)CC1)c1ccc(Br)o1	5	-1%	2	8
COc1cc2c(cc1OC)C(COc1ccc(F)cc1)N(C(=O)c1ccc(S(=O)(=O)N3CCCC3)cc1)CC2 (centres undefined)	x	x	5	x
COC(=O)c1c(-c2cccs2)csc1NC(=O)c1ccc(OC)c(OC)c1	x	x	24	x
O=S(=O)(c1ccc(OCC(O)CN2CCN(c3ccccc3)CC2)cc1)N1CCOCC1 (centres undefined)	2	0%	43*	0
CC(C)Oc1ccc(CNC(=O)c2ccc3c(c2)N(C)CCS3)cc1	-22	9%	-9	-74*
O/N=C/c1cn(-c2ccccc2)nc1-c1ccccc1	1	0%	45*	55
CCOC(=O)c1cccc(NC(=O)c2ccc3snnc3c2)c1	x	x	2	x
O=C(NCc1nc2ccccc2[nH]1)c1cccc(Cl)c1	x	x	-20	x
Clc1ccc(Cl)c(OCCCCN2CCCCC2)c1	2	0%	-18	-106*
SMILES	TSHR antagonist	B2AR arrestin	D3 ag	DRD3 antagonist
CCOC(=O)c1c(NC(=O)Cc2ccccc2)sc2c1CCN(CC)C2	21	4%	-14	-64*
CC1=C(C(=O)Nc2c(C)cc(C)cc2C)C2(CCN(C(C)C)CC2)OC1=O	x	x	-11	x
CCC(=O)N1CCc2cc(Br)cc(S(=O)(=O)N3CCCC(C(=O)NCc4cccc(OC)c4)C3)c21 (centres undefined)	x	x	-14	x
Cc1noc(NS(=O)(=O)c2ccc(NC(=O)c3ccc(Br)o3)cc2)c1C	-4	0%	0	-72*
O=C1C(Cc2ccccc2)Nc2ncnc(N3CCCCC3)c2N1Cc1ccc(Br)cc1 (centres undefined)	2	0%	-46	-99*
OCC1(Cc2ccc(F)cc2F)CCCN(Cc2ccc(Cl)cc2)C1 (centres undefined)	9	0%	-21	-83*
Cc1cc(Br)ccc1OCCCCNCCO	1	-1%	-2	-60*
COc1ccc(-c2cc(-c3ccccc3)nc3c2COc2ccc(F)cc2-3)cc1	x	x	-11	x
COC(=O)c1ccccc1NC(=O)Cn1c(=O)cc(C)c2c(C)nn(C)c21	x	x	-8	x
Cc1nc(N2CCN(C)CC2)c2sc(=S)n(-c3ccccc3)c2n1	0	-1%	-6	-14

Screens: PubChem, National Center for Advancing Translational Sciences (NCATS)
